From PubChem BioAssay (NCI)
The panel holds about 83,000 compounds, 20% with a hit somewhere; the sample as a whole holds those more often.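 Cells were grown in 96-well plates and exposed to the test compound at a single concentration for 48 hours; results are reported as percent growth, with values below 10 considered active.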 A number with no mark means an inactive call. Calls of active or inactive are those of the source.

Assays:
Assay in all cases: NCI-60 one-dose screen, 48 h (100 = growth as untreated, 0 = no growth, -100 = all killed)
Conditions in all cases: 10 µM unless noted
[1] = tested on: DU-145 prostate
[2] = tested on: K-562 leukemia
[3] = tested on: MALME-3M melanoma
[4] = tested on: MDA-MB-231 breast
[5] = tested on: RXF 393 renal
[6] = tested on: SF-268 CNS
[7] = tested on: SF-295 CNS
[8] = tested on: SF-539 CNS
[9] = tested on: UACC-257 melanoma
[10] = tested on: M14 melanoma
[11] = tested on: HCT-15 colon
[12] = tested on: HT29 colon
[13] = tested on: SNB-75 CNS
[14] = tested on: SNB-19 CNS
[15] = tested on: U251 CNS
[16] = tested on: PC-3 prostate
[17] = tested on: SK-MEL-5 melanoma
[18] = tested on: UACC-62 melanoma
[19] = tested on: LOX IMVI melanoma
[20] = tested on: SK-MEL-28 melanoma

| Structure (SMILES) | growth [1] | growth [2] | growth [3] | growth [4] | growth [5] | growth [6] | growth [7] | growth [8] | growth [9] | growth [10] | growth [11] | growth [12] | growth [13] | growth [14] | growth [15] | growth [16] | growth [17] | growth [18] | growth [19] | growth [20] |
| --- | --- | --- | --- | --- | --- | --- | --- | --- | --- | --- | --- | --- | --- | --- | --- | --- | --- | --- | --- | --- |
| O=[N+]([O-])c1cc(NS(=O)(=O)c2ccccc2)ccc1NS(=O)(=O)c1ccccc1 | 87.1% | 125% | 155% | 91% | 134% | 106% | 133% | 118% | 95% | 88.5% | 72.1% | 84.6% | 125% | 108% | 102% | 80.7% | 99.4% | 85.7% | 99% | 111% |
| CN(C)CCN1C(=O)c2cccc3c(/C=C/CN4C(=O)c5cccc6cccc(c56)C4=O)ccc(c23)C1=O | 113% | -46.8% (active) | -62.4% (active) | -57.4% (active) | 57% | 101% | 106% | 92.8% | 92% | 77.9% | -75.6% (active) | 94% | 90.6% | 18.7% | 90.8% | 71.7% | 82.2% | 98.7% | 30.3% | -56.5% (active) |
| COc1ccc(C(=O)Cn2c(C(=O)c3ccc(OC)cc3)nc3ccccc32)cc1 | 54.6% | 7.61% (active) | 37.2% | 27.8% | 20.4% | 44.5% | 1.78% (active) | 19.4% | 48.5% | -2.49% (active) | 15.9% | 14.9% | 10.4% | 48.8% | 18.3% | 34.2% | 23.5% | 13.9% | 38.8% | 42.8% |
| CCN(CC)CCN1C(=O)c2c(c(C)c3c(oc4ccc(O)cc43)c2C)C1=O | 0.0633% (active) | 6.29% (active) | 73.3% | -28.7% (active) | 98.2% | 37.1% | 89.7% | -99.5% (active) | 93.1% | 38.3% | 10.5% | 67.9% | 94.3% | 24.7% | -23.8% (active) | 49.7% | 77.2% | 56.6% | -94.1% (active) | 72.2% |
| N#Cc1c(-c2ccccc2)nc(SCC(O)CN2CCOCC2)nc1N1CCOCC1 (stereo not given) | 61.7% | 90% | 23.1% | 77.3% | 72.5% | 62.3% | 43.6% | 56.6% | 17.1% | 59.9% | 80.1% | 68.5% | -4.63% (active) | 65.8% | 81.4% | 56.5% | 66.6% | 42.9% | 78% | 59.9% |
| Cc1c(CN)cc(-c2ccc(Cl)cc2)n1-c1ccccc1 | 89.2% | 66.1% | 107% | 87.1% | 84.6% | 86.4% | 87.7% | 93.7% | 91.1% | 82.8% | 80.9% | 103% | 78.5% | 84.7% | 79.9% | 89.4% | 82.4% | 57% | 67% | 114% |
| CCc1n(Cc2ccc3ccccc3n2)cc[n+]1Cc1ccc2ccccc2n1 | 51.7% | 24.9% | -9.45% (active) | 31.1% | 46.6% | 29.6% | 64.7% | 24.5% | -16.5% (active) | 46.6% | 92.2% | -4.83% (active) | 29.5% | 20.9% | 12.3% | 19% | -36.3% (active) | 12.4% | 26.1% | 15.9% |
| CCCn1cnc2c(c1=N)C(c1ccc(F)cc1)c1sc3c(F)cccc3c1O2 (stereo not given) | 76.6% | 16.9% | 54.1% | 63.3% | 52.2% | 49.6% | 27.7% | 32.6% | 73.4% | 39.3% | 28% | 63.6% | 26% | 35.4% | 30.8% | 50.1% | 42.2% | 12.1% | 43.4% | 56% |
| COc1ccc(Cn2cc(C(=O)N=Nc3c(O)[nH]c4c(C)cccc34)nn2)cc1 | 60.4% | 63.2% | 40.5% | 51% | 81.9% | 87.3% | 111% | 80.1% | 93.7% | 71.9% | 68% | 67.4% | 27.3% | 97.5% | 108% | 61.3% | 93.8% | 74.1% | 75.3% | 94.9% |
| CCN(CC)CCN1C(=O)c2cccc3c(/C=C/CN4C(=O)c5cccc6cccc(c56)C4=O)ccc(c23)C1=O | 106% | 19.7% | 91.9% | 95.5% | 74.2% | 93.5% | 108% | 92.5% | 109% | 105% | 95.8% | 103% | 91.2% | 96% | 105% | 86.6% | 94.3% | 99.8% | 96.6% | 109% |
| O=C(Cc1cccc(OC(F)(F)F)c1)Nc1ccc(CCCCc2nnc(NC(=O)Cc3ccccn3)s2)nn1 | 86.9% | 45.7% | 82.8% | 84.6% | 52.1% | 78.7% | 60.6% | 81.9% | 92.9% | 50.8% | 89.6% | 76.6% | 78.6% | 84.9% | 82.3% | 17.5% | 62.2% | 63.5% | 82.8% | 93.8% |
| C=C1C(=O)O[C@H]2[C@H]1CC/C(Cn1cc(CCC)nn1)=C\CC[C@@]1(C)O[C@@H]21 | 28.7% | 4.94% (active) | 4.68% (active) | 12.2% | -70.2% (active) | 67.9% | 71.6% | -25% (active) | 19.1% | 12.1% | -1.47% (active) | -9.05% (active) | 75.8% | 73.3% | 73.7% | 64.4% | 53.1% | 4.67% (active) | -29.3% (active) | 7.96% (active) |
| Cc1ccc2nc(NC(=O)CSc3nc(-c4ccccc4)c(C#N)c4nnnn34)sc2c1 | 119% | 97.8% | 109% | 113% | 120% | 113% | 103% | 100% | 108% | 99.5% | 113% | 106% | 96.6% | 102% | 104% | 99.7% | 102% | 94.7% | 96.3% | 111% |
| C#COc1cccc(Nc2ncnc3cc(NC(=O)[C@@H](C)Cl)ccc23)c1 | 13% [6.25 µM] | 7.85% [6.25 µM] (active) | 38.2% [6.25 µM] | 24.5% [6.25 µM] | 7.55% [6.25 µM] (active) | 21.6% [6.25 µM] | 7.32% [6.25 µM] (active) | -5.67% [6.25 µM] (active) | 36.9% [6.25 µM] | 10.4% [6.25 µM] | 11.6% [6.25 µM] | 0.0167% [6.25 µM] (active) | -7.9% [6.25 µM] (active) | 19.3% [6.25 µM] | 4.37% [6.25 µM] (active) | 8.91% [6.25 µM] (active) | 14.2% [6.25 µM] | 24.9% [6.25 µM] | 11.4% [6.25 µM] | 38% [6.25 µM] |
| COc1ccc(-c2nn(-c3ccccc3)cc2/C=C/C(=O)NNC(=O)Nc2ccc(C)cc2)cc1 | 108% | 78.3% | 91.8% | 83.5% | 109% | 102% | 99% | 101% | 95.7% | 94.1% | 97.1% | 101% | 96.5% | 88.5% | 94.3% | 89.6% | 96.5% | 89.3% | 97.6% | 115% |
